Data from PubChem BioAssay AID434970 (Sanford-Burnham Center for Chemical Genomics, 2010).
Among all 11,000 compounds or so, about 310 (2.8%) were called active. No stated cut-off is given here; in the data, active means activity change below about -85%; inactive means the rest. The list comes from a sample in which actives are over-represented; it also holds similar structures and randomly drawn compounds.

system: intestinal alkaline phosphatase [Mus musculus]; assay: mouse intestinal phosphatase enzyme activation – biochemical, luminescence, single concentration, confirmation (AID 434970); conditions: purified mouse IAP, CDP-Star luminescence, 30 min, at 10 µM; activation factor: measured here: IAP activation factor, stronger effect = higher value; activity change, negative = activation: stronger effect = lower value

Row | SMILES | activation factor | activity change, negative = activation
1 | CC(C)CC(=O)NC(NC(=S)Nc1sc2c(c1C#N)CCCC2)C(Cl)(Cl)Cl (configuration not stated) | 0.587 | 41.3% (inactive)
2 | CCc1ccc(NC(=O)C2CC(=O)N(C(C)C)C2)cc1 (configuration not stated) | 0.925 | 7.45% (inactive)
3 | C[C@]12c3[nH]c4cc(-c5ccco5)ccc4c3CCN1C(=O)[C@@H](CC(=O)NCCN1CCOCC1)C[C@@H]2C(=O)N1CCOCC1 | 0.997 | 0.25% (inactive)
4 | O=C(CN1CCN(Cc2ccccc2Cl)C1=O)NCc1ccco1 | 0.935 | 6.45% (inactive)
5 | O=C(Nc1ccc2c(c1)nc1n2CCOC1)c1ccco1 | 1.29 | -29.5% (inactive)
6 | COc1ccc(OC)c(NS(=O)(=O)c2ccc(NC(C)=O)cc2)c1 | 0.988 | 1.15% (inactive)
7 | FC(F)Oc1ccc(NC(=S)NCc2ccccc2)cc1Cl | 1.34 | -34.3% (inactive)
8 | Cc1cc(NC(=O)CN2C(=O)C3CC=CCC3C2=O)no1 (configuration not stated) | 0.929 | 7.05% (inactive)
9 | Cc1ccc(NC(=O)Nc2ccc(F)c(Cl)c2)cc1 | 1.35 | -35% (inactive)
10 | O=S1(=O)c2ccccc2OC(COCc2ccccc2)CN1Cc1ccccc1 (configuration not stated) | 1.13 | -13.2% (inactive)
11 | O=C(Nc1cccc(Cl)c1)Nc1nnc(-c2ccccc2)o1 | 1.02 | -2.05% (inactive)
12 | Cc1ccc(CNC(N)=S)cc1 | 1.06 | -6.15% (inactive)
13 | O=C(NCc1csc2ccccc12)Nc1cc(Cl)cc(Cl)c1 | 2.45 | -145% (active)
14 | COc1ccc(C(=O)Nc2ccc(S(=O)(=O)N3CCCCC3)cc2)cc1 | 1.11 | -11% (inactive)
15 | O=C(Nc1cccc(Cl)c1)Nc1nc(-c2ccc(Cl)cc2)cs1 | 2.1 | -110% (active)
16 | O=C(NCC(=O)N(CC1CCCO1)C1(C(=O)NC2CCCC2)CCCCC1)c1ccccc1 (configuration not stated) | 1.03 | -3.2% (inactive)
17 | COc1cc(NC(=S)NCCC(c2ccccc2)c2ccccc2)cc(OC)c1 | 3.28 | -228% (active)
18 | FC(F)(F)c1cccc(NC(=S)NCc2ccccc2)c1 | 1.69 | -69.2% (inactive)

Row | SMILES | activation factor | activity change, negative = activation
19 | CC(C)C(=O)Nc1nnc(SCC(=O)NCc2cccs2)s1 | 0.976 | 2.4% (inactive)
20 | COc1ccc(C)cc1NC(=O)C1C2C=CC(C2)C1C(=O)O (configuration not stated) | 0.955 | 4.55% (inactive)
21 | CCOC(=O)Cn1cnc([N+](=O)[O-])n1 | 0.92 | 8% (inactive)
22 | Cc1onc(-c2ccccc2)c1C(=O)Nc1ccnn1C1CCCCC1 | 0.923 | 7.65% (inactive)
23 | O=C(Cn1cnc2c(NCc3ccccc3)ncnc21)NCc1ccc2[nH]ccc2c1 | 1.1 | -9.85% (inactive)
24 | COc1ccc(N2CCN(S(=O)(=O)/C=C/c3ccccc3)CC2)cc1 | 1.07 | -7.05% (inactive)
25 | O=C(NC1CCN(Cc2ccc(Cl)cc2)CC1)c1cn(-c2ccccc2)nc1-c1cccnc1 | 1.6 | -60.3% (inactive)
26 | CCN(c1ccccc1)S(=O)(=O)c1ccc(NCC2COc3ccccc3O2)nc1 (configuration not stated) | 1.29 | -28.6% (inactive)
27 | O=C(Nc1cccc(C(F)(F)F)c1)Nc1ccc(N2CCCC2)c(S(=O)(=O)Nc2ccccc2Cl)c1 | 1.67 | -66.9% (inactive)
28 | O=C(Cc1c[nH]c2ccccc12)Nc1nc2ccccc2[nH]1 | 0.845 | 15.5% (inactive)
29 | O=C(NC1CCCC1)C(c1ccc(F)cc1)N(Cc1ccc(F)cc1)C(=O)c1ccn[nH]1 (configuration not stated) | 2.05 | -105% (active)
30 | FC(F)Oc1ccc(NC(=S)NC2CCCCCCC2)cc1 | 1.38 | -38% (inactive)
31 | C[C@H](CO)N1C[C@H](C)[C@@H](CN(C)S(=O)(=O)c2cccs2)Oc2ccc(NC(=O)Nc3ccccc3)cc2C1=O | 2.52 | -152% (active)
32 | CSc1nc2n(n1)C(c1cccc(F)c1)C(C(=O)Nc1ccc(C)cc1C)=C(C)N2 (configuration not stated) | 0.93 | 6.95% (inactive)
33 | COc1ccc(C2CC(c3cccc(C(F)(F)F)c3)=NN2c2ccc(S(N)(=O)=O)cc2)cc1 (configuration not stated) | 1.51 | -50.8% (inactive)
34 | CCCN1C2CCCC1CC(NC(=O)c1cc(OC)c(OC)c(OC)c1)C2 (configuration not stated) | 0.893 | 10.7% (inactive)
35 | CCOC(=O)c1cccc(NC(=O)CCS(=O)(=O)c2cccs2)c1 | 1.01 | -0.85% (inactive)
36 | CCOC(=O)c1sc(NC(=O)Nc2ccccc2Cl)cc1C | 1.89 | -89.1% (inactive)
